Where “and” joins values, the source holds several entries; their conditions need not be identical. Identical values can stand only once. Records with an inconclusive call do not appear. Entries that show only a call come without a potency. Calls of active or inactive are those of the source. Unless noted, calls come from the whole dose curve.
Tests used:
[1] = Nuclear factor erythroid 2-related factor 2/antioxidant responsive element (Nrf2/ARE) small molecule agonists: qHTS cell viability counter screen in human keratinocytes (AID 1919968; active = well fitted curve in the direction sought with a large enough effect in the repeat runs; an effect the other way counts as inactive or inconclusive; note: nearly all actives have a fitted effect of over 55% in size; note: potency is the fitted concentration of half-maximal effect)
Outline: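 Cells of the KeratinoSens line were plated at 1,500 per well and left for 5 h before compound transfer from DMSO stocks. After a 23 h incubation (37 C, 5% CO2), CellTiter-Fluor was added. Signal was taken as fluorescence intensity 1 h later.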

[2] = Nuclear factor erythroid 2-related factor 2/antioxidant responsive element (Nrf2/ARE) small molecule agonists: luciferase reporter gene qHTS assay in human keratinocytes (AID 1919969); note: nearly all actives have a fitted effect of over 35% in size; note: potency is the fitted concentration of half-maximal effect
[3] = molecular target: KiSS-1 receptor (Homo sapiens) (UniProt Q969F8); test: Human kisspeptin (KISS1R) small molecule agonists, calcium flux assay in KISS1R-HEK293 cells (AID 1920064; active = well fitted curve in the direction sought with a large enough effect in the repeat runs; an effect the other way counts as inactive or inconclusive)
KiSS-1 receptor (Homo sapiens), sequence (Q969F8 whole entry, looked up): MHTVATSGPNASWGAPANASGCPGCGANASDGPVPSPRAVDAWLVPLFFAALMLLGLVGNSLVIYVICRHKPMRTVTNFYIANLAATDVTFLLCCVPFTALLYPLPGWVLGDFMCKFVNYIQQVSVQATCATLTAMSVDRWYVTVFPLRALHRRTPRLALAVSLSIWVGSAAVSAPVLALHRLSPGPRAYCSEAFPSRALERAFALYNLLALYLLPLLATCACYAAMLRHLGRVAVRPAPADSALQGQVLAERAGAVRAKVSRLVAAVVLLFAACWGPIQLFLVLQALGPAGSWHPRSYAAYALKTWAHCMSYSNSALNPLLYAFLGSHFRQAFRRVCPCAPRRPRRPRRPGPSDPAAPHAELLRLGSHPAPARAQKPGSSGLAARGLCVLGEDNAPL
Outline: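 Cell line: HEK293, stable human KISS1R. Dye loading 1 h at 37 C after 18 h culture. Read: kinetic fluorescence, 480/540 nm, 3 min at 1 s intervals.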

[4] = G protein-coupled receptor (GPCR) small molecule agonists, calcium flux assay: HEK293 wild type cell line counter screen (AID 1920065)
Outline: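 Tox21 10K compounds, 15 concentrations each in triplicate, pin-transferred in DMSO onto dye-loaded cells; kinetic read at 480/540 nm for 3 min, 1 s intervals.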

[5] = p53 small molecule agonists, cell-based qHTS assay with human liver microsomes (AID 1963577);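 note: p53 response element beta-lactamase reporter cells with liver microsomes plus NADPH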
Outline: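 HLM-supplemented p53RE-bla reporter assay: 16 h compound exposure at 37 C, microsomes and NADPH each 0.5 mg/mL final, read by fluorescence intensity.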

[6] = p53 small molecule agonists, cell-based qHTS assay with rat liver microsomes (AID 1963578)
Outline: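 Quantitative HTS of the Tox21 10K library: p53RE-bla cells, rat liver microsomes plus NADPH at 0.5 mg/mL final each, 16 h at 37 C, beta-lactamase fluorescence detection.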

[7] = p53 small molecule agonists, cell-based qHTS assay with human liver microsomes: qHTS cell viability counter screen (AID 1963579); note: nearly all actives have a fitted effect of over 45% in size
Outline: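 Viability of p53RE-bla cells is measured as CellTiter-Glo luminescence following a 16 h, 37 C incubation with compound, liver microsomes from human donors and NADPH.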

[8] = p53 small molecule agonists, cell-based qHTS assay with rat liver microsomes: qHTS cell viability counter screen (AID 1963580); note: nearly all actives have a fitted effect of over 45% in size
Outline: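 Cytotoxicity counter screen: intracellular ATP read by CellTiter-Glo luminescence in the p53 reporter wells. HCT-116 p53RE-bla cells were treated for 16 h at 37 C alongside rat liver microsomes and NADPH, each 0.5 mg/mL final.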

[9] = p53 small molecule agonists, cell-based qHTS assay: qHTS cell viability counter screen (AID 1963581); note: nearly all actives have a fitted effect of over 45% in size
Outline: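 ATP content measured by luminescence in HCT-116 p53RE-bla cells treated 16 h at 37 C, same wells as the reporter screen.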

[10] = p53 small molecule agonists, cell-based qHTS assay (AID 1963582; active = well fitted activation curve with a large enough effect in the signal ratio in the repeat runs, not every such curve was filed as active; the % refers to the signal ratio; note: potency is the fitted concentration of half-maximal effect)
Outline: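 16 h compound exposure (37 C) of p53 response element–bla cells, preceded by 5 h recovery at 37 C/5% CO2; read-out via LiveBLAzer B/G FRET substrate, 2 h RT, fluorescence intensity.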

[11] = molecular target: 5-hydroxytryptamine receptor 2A (Homo sapiens) (UniProt P28223); test: 5-hydroxytryptamine receptor 2A (HTR2A) small molecule antagonists, cell-based qHTS assay (AID 1963586); note: nearly all actives have a fitted effect of over 45% in size
5-hydroxytryptamine receptor 2A (Homo sapiens), sequence (P28223 whole entry, looked up): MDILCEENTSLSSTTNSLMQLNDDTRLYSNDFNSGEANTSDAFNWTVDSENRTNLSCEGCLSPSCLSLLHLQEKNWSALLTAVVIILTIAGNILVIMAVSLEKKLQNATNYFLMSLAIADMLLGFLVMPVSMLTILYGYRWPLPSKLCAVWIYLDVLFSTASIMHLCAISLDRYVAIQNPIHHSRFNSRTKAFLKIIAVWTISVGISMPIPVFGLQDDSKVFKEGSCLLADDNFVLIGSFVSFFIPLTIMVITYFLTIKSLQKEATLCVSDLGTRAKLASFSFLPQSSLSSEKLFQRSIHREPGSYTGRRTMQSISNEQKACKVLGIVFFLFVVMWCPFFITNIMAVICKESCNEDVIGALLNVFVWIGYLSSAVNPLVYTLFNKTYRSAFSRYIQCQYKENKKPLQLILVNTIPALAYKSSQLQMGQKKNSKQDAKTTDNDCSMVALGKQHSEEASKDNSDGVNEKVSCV
Outline: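 CHO cells stably expressing human HTR2A were plated for 18 h at 37 C, then loaded with calcium dye for 1 h. Compounds were preincubated 5 min at room temperature before DOI (4 nM solution) was added. Kinetic fluorescence was read for 3 min.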

[12] = molecular target: 5-hydroxytryptamine receptor 2A (Homo sapiens) (UniProt P28223); test: 5-hydroxytryptamine receptor 2A (HTR2A) small molecule agonists, cell-based qHTS assay (AID 1963587); note: nearly all actives have a fitted effect of over 30% in size
Outline: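 Kinetic calcium-flux fluorescence (2 min, 1 sec intervals) after compound addition in agonist mode. HTR2A-CHO cells were cultured 18 h, then dye-loaded 1 h at 37 C.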

[13] = molecular target: Muscarinic acetylcholine receptor M1 (Homo sapiens) (UniProt P11229); test: Cholinergic receptor muscarinic 1 (CHRM1) small molecule antagonists, cell-based qHTS assay (AID 1963588); note: nearly all actives have a fitted effect of over 40% in size
Muscarinic acetylcholine receptor M1 (Homo sapiens), sequence (P11229 whole entry, looked up): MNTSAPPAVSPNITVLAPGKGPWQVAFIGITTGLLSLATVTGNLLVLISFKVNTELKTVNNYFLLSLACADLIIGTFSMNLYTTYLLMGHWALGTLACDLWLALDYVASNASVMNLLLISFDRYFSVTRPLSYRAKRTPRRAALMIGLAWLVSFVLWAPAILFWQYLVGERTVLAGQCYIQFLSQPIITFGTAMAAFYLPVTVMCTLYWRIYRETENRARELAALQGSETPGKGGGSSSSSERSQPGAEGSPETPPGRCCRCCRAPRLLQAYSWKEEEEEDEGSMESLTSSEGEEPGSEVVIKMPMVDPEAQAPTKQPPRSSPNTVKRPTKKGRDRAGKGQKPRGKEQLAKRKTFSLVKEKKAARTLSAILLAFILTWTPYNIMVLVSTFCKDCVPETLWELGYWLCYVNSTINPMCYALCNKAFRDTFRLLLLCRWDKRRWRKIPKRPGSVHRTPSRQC
Outline: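 Compounds were tested at 15 concentrations in three independent runs. Dye-loaded CHRM1-CHO cells were exposed 5 min at room temperature before stimulation by acetylcholine added at 50nM. Intracellular calcium was read kinetically on FDSS for 3 min.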

[14] = molecular target: Muscarinic acetylcholine receptor M1 (Homo sapiens) (UniProt P11229); test: Cholinergic receptor muscarinic 1 (CHRM1) small molecule agonists, cell-based qHTS assay (AID 1963589); note: nearly all actives have a fitted effect of over 35% in size
Outline: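 Homogeneous fluorescence calcium flux, agonist mode. Human M1-expressing CHO cells; compound dosed at 15 concentrations, three independent runs; signal sampled every 1 sec.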

[15] = cAMP Responsive Elements (CRE) small molecule agonists, cell-based qHTS assay (AID 1963590)
Outline: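 HEK 293T cells stably bearing CRE-bla were plated at 2,000 cells per well and rested 18 h. Compounds, positive controls or DMSO were added for 3 h at 37 C. LiveBLAzer B/G substrate was then loaded for 2 h at room temperature.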

[16] = cAMP Responsive Elements (CRE) small molecule antagonists, cell-based qHTS assay (AID 1963591; active = well fitted inhibition curve with a large enough effect in the signal ratio in the repeat runs, not every such curve was filed as active; the % refers to the signal ratio; note: potency is the fitted concentration of half-maximal effect)
Outline: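 First, CRE-bla HEK293T cells settled 18 h at 37 C. Next, compound and 0.25 uM final NKH477 were applied for 3 h. Last, LiveBLAzer B/G substrate was loaded for 2 h at room temperature.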

[17] = molecular target: Beta-2 adrenergic receptor (Homo sapiens) (UniProt P07550); test: Adrenergic beta2 receptor (ADRB2) small molecule antagonists, cell-based qHTS assay (AID 1963592); note: series mostly up to about 92 µM; nearly all actives have a fitted effect of over 50% in size
Beta-2 adrenergic receptor (Homo sapiens), sequence (P07550 whole entry, looked up): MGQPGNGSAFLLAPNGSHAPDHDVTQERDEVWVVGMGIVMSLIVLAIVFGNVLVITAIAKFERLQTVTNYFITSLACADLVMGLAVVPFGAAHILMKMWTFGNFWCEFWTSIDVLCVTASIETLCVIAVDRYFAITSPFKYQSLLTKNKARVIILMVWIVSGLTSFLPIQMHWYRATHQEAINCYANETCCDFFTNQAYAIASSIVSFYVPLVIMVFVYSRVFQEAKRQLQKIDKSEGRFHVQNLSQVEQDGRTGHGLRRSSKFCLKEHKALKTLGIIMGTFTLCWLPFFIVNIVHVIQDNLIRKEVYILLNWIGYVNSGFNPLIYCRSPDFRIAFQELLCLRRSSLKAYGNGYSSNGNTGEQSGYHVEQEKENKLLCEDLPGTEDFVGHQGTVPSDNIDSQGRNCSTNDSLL
Outline: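 Assay format: CHO-ADRB2 cells, 18-20hr seeding at 37C/5% CO2, then compound plus 1nM isoproterenol agonist mix for 0.5hr RT. Homogeneous time-resolved fluorescence cAMP detection after 1hr, expressed as 665/615 nm ratio.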

[18] = molecular target: Beta-2 adrenergic receptor (Homo sapiens) (UniProt P07550); test: Adrenergic beta2 receptor (ADRB2) small molecule agonists, cell-based qHTS assay (AID 1963593);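 note: CHO cells stably overexpressing human ADRB2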
Outline: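 CHO cells stably over-expressing ADRB2 were plated overnight at 37C, then dosed with compounds plus a stimulation mix containing 100uM IBMX and 25uM Ro-20-1724 for 0.5hr at room temperature. cAMP was measured by HTRF competition, 1hr.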

[19] = molecular target: D(2) dopamine receptor (Homo sapiens) (UniProt P14416); test: Dopamine D2 receptor (DRD2) small molecule agonists, cell-based qHTS assay (AID 1963594); note: nearly all actives have a fitted effect of over 35% in size
D(2) dopamine receptor (Homo sapiens), sequence (P14416 whole entry, looked up): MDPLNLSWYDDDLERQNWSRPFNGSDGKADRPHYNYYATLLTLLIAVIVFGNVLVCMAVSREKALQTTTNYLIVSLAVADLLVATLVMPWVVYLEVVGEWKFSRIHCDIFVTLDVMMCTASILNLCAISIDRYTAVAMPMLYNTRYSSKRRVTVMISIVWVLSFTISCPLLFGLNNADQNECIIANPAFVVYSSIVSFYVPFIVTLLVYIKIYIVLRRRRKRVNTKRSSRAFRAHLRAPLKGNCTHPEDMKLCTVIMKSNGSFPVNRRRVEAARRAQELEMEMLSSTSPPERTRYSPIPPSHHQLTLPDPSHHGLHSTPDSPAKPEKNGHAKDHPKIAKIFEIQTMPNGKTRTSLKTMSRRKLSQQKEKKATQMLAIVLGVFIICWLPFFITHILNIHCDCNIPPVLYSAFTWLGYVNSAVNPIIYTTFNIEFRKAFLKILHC
Outline: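 cAMP accumulation in DRD2-HEK293 cells measured by HTRF after 1 h detection; compounds added 10 min before NKH477 (200nM […]) forskolin-analogue stimulation, 30 min at room temperature, with Ro20-1724 present at 0.1 mM final.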

[20] = molecular target: D(2) dopamine receptor (Homo sapiens) (UniProt P14416); test: Dopamine D2 receptor (DRD2) small molecule antagonists, cell-based qHTS assay (AID 1963595; active = well fitted inhibition curve with a large enough effect in the signal ratio in the repeat runs, with a control signal flat; the % refers to the signal ratio)
Outline: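 Cells were plated and grown for 24 h at 37 °C. Ro20-1724 (0.1 mM final) went in first, then compound for 10 min. NKH477 (200 nM) with quinpirole (12 nM) followed for 30 min at RT, then HTRF detection reagents for 1 h.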

SMILES	Potency [1]	Potency [2]	Potency [3]	Potency [4]	Potency [5]	Potency [6]	Potency [7]	Potency [8]	Potency [9]	Potency [10]	Potency [11]	Potency [12]	Potency [13]	Potency [14]	Potency [15]	Potency [16]	Potency [17]	Potency [18]	Potency [19]	Potency [20]
CC(C)(C)C(=O)C(Oc1ccc(Cl)cc1)n1ccnc1 (stereo unspecified)	inactive	inactive	inactive	inactive	inactive	inactive	inactive	inactive	inactive	inactive	inactive	inactive	inactive	inactive	inactive	inactive	inactive	inactive	inactive	inactive
O=c1[nH][nH]c(=O)c2cc([N+](=O)[O-])ccc12	inactive	inactive	inactive	inactive	inactive	inactive	inactive	inactive	inactive	inactive	inactive	inactive	inactive	inactive	inactive	inactive	–	–	inactive	inactive
CCCCC(CC)COC(C)=O (stereo unspecified)	inactive	inactive	inactive	inactive	–	–	inactive	inactive	inactive	–	inactive	inactive	inactive	inactive	inactive	inactive	inactive	–	inactive	inactive
C=C(C)C(=O)OCCCCCCCC(C)C	inactive	inactive	inactive	inactive	inactive	inactive	inactive	inactive	inactive	–	inactive	inactive	inactive	inactive	–	inactive	inactive	–	inactive	inactive
COc1cccc2c1C(=O)c1c(O)c3c(c(O)c1C2=O)C[C@@](O)(C(=O)CO)C[C@@H]3O[C@H]1C[C@H](N)[C@H](O)[C@H](C)O1	7.5 µM (active)	2.73 µM (active) and 6.68 µM (active)	inactive	inactive	inactive	inactive	inactive	–	inactive	0.457 µM (active)	–	–	–	–	inactive	26.6 µM (active)	–	–	–	–
CC(CO)c1ccccc1 (stereo unspecified)	inactive	inactive	inactive	inactive	inactive	inactive	–	inactive	inactive	inactive	inactive	inactive	inactive	inactive	inactive	inactive	inactive	inactive	inactive	inactive
CCC(C)(Oc1ccc(C2(c3ccc(OC(C)(CC)C(=O)O)cc3)CCCCC2)cc1)C(=O)O (stereo unspecified)	inactive	inactive	inactive	inactive	inactive	inactive	inactive	–	inactive	inactive	inactive	inactive	inactive	inactive	inactive	inactive	inactive	inactive	inactive	–
COc1ccc(C)cc1	inactive	inactive	inactive	inactive	inactive	–	inactive	inactive	inactive	inactive	inactive	inactive	inactive	–	inactive	–	inactive	inactive	inactive	inactive
